# In publication PMC7862700, “An all-to-all approach to the identification of sequence-specific readers for epigenetic DNA modifications on cytosine”:
# Assays:
# Test in all cases: DAPPL (digital affinity profiling via proximity ligation, sequencing); 10 mM Tris-HCl pH 7.5, 50 mM NaCl, 1 mM DTT, 4% glycerol, room temperature, 30 min; GST-TFs on glutathione beads, 16-mer random dsDNA library, 0.1% formaldehyde crosslink after washing; high values mean tight binding
# [1] = biological target: T1, ELK1 (Homo sapiens, UniProt P19419 1-428); settings: protein: recombinant; tags: N-terminal GST; dsDNA, one strand shown
# T1 sequence: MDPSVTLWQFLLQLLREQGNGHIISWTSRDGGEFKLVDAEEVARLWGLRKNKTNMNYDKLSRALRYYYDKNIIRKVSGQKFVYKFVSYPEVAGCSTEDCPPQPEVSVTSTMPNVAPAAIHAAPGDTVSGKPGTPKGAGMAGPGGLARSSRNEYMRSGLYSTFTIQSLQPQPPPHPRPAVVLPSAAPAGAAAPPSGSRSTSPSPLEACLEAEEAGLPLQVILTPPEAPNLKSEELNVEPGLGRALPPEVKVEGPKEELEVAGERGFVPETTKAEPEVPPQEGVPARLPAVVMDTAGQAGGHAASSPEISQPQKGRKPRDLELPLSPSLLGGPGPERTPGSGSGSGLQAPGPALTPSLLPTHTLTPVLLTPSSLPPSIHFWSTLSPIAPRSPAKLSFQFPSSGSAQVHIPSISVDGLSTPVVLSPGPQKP
# Method in brief: (§1)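 Yeast served to express human transcription factors as GST fusions, which were then captured on glutathione beads and labelled with DNA barcodes. Pooled with a tag-only sample, they were incubated with 200 nmole of a 16-mer random double-stranded DNA library for 30 min at room temperature in Tris/NaCl/DTT/glycerol buffer, washed, crosslinked with 0.1% formaldehyde, ligated by proximity, amplified by PCR and sequenced. Dividing each hexamer's read frequency for a factor by its frequency for the tag-only sample gives the binding signal.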
# [2] = biological target: T2, GABPA (Homo sapiens, UniProt Q06546 1-454); settings: protein: recombinant; tags: N-terminal GST; dsDNA, one strand shown
# T2 sequence: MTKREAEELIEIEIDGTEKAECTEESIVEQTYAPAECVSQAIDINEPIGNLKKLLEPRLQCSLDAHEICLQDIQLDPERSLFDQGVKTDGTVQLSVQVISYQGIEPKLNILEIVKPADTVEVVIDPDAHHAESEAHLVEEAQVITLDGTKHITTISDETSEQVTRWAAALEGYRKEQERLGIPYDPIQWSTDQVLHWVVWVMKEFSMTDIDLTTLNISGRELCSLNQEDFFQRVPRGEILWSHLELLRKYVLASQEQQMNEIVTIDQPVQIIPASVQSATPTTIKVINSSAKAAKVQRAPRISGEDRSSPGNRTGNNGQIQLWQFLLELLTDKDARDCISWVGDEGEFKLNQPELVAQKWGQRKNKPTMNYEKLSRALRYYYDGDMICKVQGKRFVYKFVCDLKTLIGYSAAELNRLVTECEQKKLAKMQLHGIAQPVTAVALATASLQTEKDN
# Method in brief: as §1
# [3] = biological target: T3, ERG (Homo sapiens, UniProt P11308 1-479); settings: protein: recombinant; tags: N-terminal GST; dsDNA, one strand shown
# T3 sequence: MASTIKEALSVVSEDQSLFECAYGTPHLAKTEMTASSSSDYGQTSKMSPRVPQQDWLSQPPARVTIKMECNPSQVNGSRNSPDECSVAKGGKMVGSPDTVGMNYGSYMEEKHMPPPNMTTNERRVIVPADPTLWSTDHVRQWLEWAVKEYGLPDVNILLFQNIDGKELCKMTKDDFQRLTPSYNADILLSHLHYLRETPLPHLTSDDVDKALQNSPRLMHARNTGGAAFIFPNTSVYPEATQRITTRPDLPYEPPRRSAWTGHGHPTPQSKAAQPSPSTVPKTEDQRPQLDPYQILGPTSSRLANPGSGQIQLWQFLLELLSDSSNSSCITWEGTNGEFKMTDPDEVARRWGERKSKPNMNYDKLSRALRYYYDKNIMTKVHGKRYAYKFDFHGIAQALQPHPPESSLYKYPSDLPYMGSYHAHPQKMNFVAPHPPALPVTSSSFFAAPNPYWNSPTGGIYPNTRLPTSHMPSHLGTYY
# Method in brief: as §1
# [4] = biological target: ELF1 (Homo sapiens, UniProt P32519 1-619); settings: protein: recombinant; tags: N-terminal GST; dsDNA, one strand shown
# Method in brief: as §1
# [5] = biological target: T4, EHF (Homo sapiens, UniProt Q9NZC4 1-300); settings: protein: recombinant; tags: N-terminal GST; dsDNA, one strand shown
# T4 sequence: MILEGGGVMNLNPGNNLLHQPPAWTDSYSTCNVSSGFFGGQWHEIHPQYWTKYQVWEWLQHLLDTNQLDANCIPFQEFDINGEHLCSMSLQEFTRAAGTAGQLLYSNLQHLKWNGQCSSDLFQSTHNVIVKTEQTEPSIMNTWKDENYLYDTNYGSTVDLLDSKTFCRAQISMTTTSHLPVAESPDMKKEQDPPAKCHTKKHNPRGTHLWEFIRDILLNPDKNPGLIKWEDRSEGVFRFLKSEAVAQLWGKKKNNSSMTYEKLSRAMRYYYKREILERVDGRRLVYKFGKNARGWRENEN
# Method in brief: as §1
# [6] = biological target: SPIB (Homo sapiens, UniProt Q01892 1-262); settings: protein: recombinant; tags: N-terminal GST; dsDNA, one strand shown
# Method in brief: as §1
# [7] = biological target: HSF1 (Homo sapiens, UniProt Q00613 1-529); settings: protein: recombinant; tags: N-terminal GST; chain copies: 3; dsDNA, one strand shown
# Method in brief: as §1
# [8] = biological target: ELF4 (Homo sapiens, UniProt Q99607 1-663); settings: protein: recombinant; tags: N-terminal GST; dsDNA, one strand shown
# Method in brief: as §1
# [9] = biological target: T5, ELK4 (Homo sapiens, UniProt P28324-2 1-405); settings: protein: recombinant; tags: N-terminal GST; dsDNA, one strand shown
# T5 sequence: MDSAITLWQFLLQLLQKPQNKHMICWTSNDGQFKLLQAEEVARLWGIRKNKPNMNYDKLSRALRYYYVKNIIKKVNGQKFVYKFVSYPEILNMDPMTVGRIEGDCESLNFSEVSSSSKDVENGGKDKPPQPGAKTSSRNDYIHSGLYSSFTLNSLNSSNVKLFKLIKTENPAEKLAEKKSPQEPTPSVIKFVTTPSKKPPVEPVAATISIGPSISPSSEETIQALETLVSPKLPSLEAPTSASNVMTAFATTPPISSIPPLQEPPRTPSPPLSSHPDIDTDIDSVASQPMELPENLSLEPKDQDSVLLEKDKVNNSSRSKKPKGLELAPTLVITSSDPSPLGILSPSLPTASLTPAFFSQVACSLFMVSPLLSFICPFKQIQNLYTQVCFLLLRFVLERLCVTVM
# Method in brief: as §1
# [10] = biological target: T6, ELF3 (Homo sapiens, UniProt P78545 1-371); settings: protein: recombinant; tags: N-terminal GST; dsDNA, one strand shown
# T6 sequence: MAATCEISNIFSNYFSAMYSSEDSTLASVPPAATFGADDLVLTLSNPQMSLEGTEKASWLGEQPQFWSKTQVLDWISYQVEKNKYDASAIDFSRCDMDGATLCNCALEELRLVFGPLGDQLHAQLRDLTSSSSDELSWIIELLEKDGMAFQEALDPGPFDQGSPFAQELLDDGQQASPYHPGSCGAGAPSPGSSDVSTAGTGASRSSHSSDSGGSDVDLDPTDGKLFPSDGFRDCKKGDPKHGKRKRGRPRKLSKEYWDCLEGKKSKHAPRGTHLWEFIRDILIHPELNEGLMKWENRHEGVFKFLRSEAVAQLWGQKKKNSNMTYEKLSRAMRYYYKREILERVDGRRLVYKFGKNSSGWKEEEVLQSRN
# Method in brief: as §1
# [11] = biological target: CRX (Homo sapiens, UniProt O43186 1-299); settings: protein: recombinant; tags: N-terminal GST; dsDNA, one strand shown
# Method in brief: as §1
# [12] = biological target: ETV1 (Homo sapiens, UniProt P50549 1-477); settings: protein: recombinant; tags: N-terminal GST; dsDNA, one strand shown
# Method in brief: as §1
# [13] = biological target: T7, ERF (Homo sapiens, UniProt P50548 1-548); settings: protein: recombinant; tags: N-terminal GST; dsDNA, one strand shown
# T7 sequence: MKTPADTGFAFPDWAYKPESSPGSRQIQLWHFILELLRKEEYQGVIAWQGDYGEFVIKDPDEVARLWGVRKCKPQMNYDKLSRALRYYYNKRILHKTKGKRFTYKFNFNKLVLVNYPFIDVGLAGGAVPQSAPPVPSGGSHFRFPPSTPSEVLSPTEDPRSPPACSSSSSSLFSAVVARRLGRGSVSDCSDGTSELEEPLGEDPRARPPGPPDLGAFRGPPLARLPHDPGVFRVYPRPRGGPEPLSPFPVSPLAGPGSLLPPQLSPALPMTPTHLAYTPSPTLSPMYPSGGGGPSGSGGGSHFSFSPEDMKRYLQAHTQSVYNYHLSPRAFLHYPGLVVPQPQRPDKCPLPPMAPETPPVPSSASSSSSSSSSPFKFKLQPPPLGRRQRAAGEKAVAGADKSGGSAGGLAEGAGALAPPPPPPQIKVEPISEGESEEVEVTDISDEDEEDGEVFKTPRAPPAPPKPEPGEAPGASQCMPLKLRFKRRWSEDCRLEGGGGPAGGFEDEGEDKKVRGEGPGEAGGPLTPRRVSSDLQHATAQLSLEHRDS
# Method in brief: as §1
# [14] = biological target: T8, ETV3L (Homo sapiens, UniProt Q6ZN32 1-361); settings: protein: recombinant; tags: N-terminal GST; dsDNA, one strand shown
# T8 sequence: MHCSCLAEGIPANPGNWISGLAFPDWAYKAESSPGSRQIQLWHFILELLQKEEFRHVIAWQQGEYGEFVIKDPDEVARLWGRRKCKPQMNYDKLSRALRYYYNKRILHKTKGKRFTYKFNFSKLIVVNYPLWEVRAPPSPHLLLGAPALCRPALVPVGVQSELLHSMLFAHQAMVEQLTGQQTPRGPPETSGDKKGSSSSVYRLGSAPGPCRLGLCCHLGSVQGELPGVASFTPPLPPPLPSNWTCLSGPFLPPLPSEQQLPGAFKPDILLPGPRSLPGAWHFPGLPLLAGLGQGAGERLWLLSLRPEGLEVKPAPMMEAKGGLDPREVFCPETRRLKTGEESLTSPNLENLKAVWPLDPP
# Method in brief: as §1
# [15] = biological target: T9, SPDEF (Homo sapiens, UniProt O95238 1-335); settings: protein: recombinant; tags: N-terminal GST; dsDNA, one strand shown
# T9 sequence: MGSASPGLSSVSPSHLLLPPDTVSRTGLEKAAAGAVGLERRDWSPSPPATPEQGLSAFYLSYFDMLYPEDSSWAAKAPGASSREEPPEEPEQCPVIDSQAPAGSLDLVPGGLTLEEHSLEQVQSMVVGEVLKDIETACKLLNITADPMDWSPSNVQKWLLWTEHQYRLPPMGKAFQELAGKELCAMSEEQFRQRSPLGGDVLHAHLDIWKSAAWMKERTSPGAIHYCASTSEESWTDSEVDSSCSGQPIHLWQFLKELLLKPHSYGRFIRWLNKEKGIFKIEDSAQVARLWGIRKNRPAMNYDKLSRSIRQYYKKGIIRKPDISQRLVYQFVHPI
# Method in brief: as §1
# [16] = biological target: T10, ETV7 (Homo sapiens, UniProt Q9Y603 1-341); settings: protein: recombinant; tags: N-terminal GST; dsDNA, one strand shown
# T10 sequence: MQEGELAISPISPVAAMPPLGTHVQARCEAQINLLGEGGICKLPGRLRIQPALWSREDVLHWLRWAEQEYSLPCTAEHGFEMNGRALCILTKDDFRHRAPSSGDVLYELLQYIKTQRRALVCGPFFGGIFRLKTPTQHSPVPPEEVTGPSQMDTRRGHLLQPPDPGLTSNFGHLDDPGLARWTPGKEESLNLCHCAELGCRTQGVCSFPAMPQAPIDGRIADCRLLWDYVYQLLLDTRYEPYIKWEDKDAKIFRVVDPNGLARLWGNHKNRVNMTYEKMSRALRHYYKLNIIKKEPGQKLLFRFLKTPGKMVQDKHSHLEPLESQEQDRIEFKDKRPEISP
# Method in brief: as §1
# [17] = biological target: T11, ELF5 (Homo sapiens, UniProt Q9UKW6-2 1-255); settings: protein: recombinant; tags: N-terminal GST; dsDNA, one strand shown
# T11 sequence: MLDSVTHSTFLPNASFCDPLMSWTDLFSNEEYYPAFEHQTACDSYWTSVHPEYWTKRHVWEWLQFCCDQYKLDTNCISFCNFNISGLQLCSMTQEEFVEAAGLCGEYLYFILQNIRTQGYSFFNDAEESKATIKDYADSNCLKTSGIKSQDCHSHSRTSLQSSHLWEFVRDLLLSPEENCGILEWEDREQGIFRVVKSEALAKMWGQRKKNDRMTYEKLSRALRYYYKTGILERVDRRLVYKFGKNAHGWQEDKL
# Method in brief: as §1
# [18] = biological target: T12, ETV3 (Homo sapiens, UniProt P41162-2 1-143); settings: protein: recombinant; tags: N-terminal GST; dsDNA, one strand shown
# T12 sequence: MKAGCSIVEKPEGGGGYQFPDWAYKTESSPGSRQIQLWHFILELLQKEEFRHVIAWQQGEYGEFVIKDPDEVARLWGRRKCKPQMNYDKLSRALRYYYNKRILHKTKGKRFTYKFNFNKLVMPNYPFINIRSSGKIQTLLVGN
# Method in brief: as §1
# Sequence of ETV1 (P50549 whole entry): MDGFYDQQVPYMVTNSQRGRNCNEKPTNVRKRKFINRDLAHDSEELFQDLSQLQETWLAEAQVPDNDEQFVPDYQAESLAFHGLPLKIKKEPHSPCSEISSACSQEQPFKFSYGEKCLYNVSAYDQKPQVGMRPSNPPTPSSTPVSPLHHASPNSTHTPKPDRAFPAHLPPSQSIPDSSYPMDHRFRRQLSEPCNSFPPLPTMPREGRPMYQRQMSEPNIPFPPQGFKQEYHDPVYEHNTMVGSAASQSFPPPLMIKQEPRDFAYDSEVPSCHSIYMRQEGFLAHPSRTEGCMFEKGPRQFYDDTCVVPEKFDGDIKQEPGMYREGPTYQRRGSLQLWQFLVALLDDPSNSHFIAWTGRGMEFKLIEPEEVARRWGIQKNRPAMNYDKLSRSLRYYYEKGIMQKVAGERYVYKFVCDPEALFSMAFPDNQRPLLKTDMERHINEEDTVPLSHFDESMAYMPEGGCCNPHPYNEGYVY
# Sequence of HSF1 (Q00613 whole entry): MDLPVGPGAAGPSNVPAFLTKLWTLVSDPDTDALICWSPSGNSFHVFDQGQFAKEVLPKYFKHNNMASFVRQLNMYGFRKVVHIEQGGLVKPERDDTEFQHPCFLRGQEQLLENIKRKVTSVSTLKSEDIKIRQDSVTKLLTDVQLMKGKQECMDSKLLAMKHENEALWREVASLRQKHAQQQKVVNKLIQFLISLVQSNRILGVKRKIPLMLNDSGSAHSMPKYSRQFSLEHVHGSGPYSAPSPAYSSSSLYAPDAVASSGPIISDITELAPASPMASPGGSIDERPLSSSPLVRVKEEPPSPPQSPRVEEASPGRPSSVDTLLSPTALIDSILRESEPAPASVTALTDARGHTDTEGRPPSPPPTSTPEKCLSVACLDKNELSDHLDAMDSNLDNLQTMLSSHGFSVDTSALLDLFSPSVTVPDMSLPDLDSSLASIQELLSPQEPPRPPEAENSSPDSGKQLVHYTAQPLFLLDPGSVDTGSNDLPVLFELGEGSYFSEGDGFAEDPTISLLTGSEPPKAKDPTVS
# Sequence of SPIB (Q01892 whole entry): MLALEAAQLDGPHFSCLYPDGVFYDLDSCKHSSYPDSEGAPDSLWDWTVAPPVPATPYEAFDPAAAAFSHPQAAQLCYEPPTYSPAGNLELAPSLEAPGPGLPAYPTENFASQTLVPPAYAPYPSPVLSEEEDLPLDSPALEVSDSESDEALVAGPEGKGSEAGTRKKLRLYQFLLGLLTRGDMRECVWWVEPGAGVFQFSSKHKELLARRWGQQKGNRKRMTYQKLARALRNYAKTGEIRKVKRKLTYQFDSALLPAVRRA
# Sequence of CRX (O43186 whole entry): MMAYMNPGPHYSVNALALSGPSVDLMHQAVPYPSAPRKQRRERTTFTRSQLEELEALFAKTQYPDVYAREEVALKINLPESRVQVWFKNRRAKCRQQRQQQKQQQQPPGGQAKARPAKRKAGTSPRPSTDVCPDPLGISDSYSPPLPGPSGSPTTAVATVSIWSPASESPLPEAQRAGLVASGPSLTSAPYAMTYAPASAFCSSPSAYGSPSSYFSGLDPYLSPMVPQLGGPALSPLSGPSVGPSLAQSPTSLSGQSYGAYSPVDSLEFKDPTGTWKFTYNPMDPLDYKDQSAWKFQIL
# Sequence of ELF4 (Q99607 whole entry): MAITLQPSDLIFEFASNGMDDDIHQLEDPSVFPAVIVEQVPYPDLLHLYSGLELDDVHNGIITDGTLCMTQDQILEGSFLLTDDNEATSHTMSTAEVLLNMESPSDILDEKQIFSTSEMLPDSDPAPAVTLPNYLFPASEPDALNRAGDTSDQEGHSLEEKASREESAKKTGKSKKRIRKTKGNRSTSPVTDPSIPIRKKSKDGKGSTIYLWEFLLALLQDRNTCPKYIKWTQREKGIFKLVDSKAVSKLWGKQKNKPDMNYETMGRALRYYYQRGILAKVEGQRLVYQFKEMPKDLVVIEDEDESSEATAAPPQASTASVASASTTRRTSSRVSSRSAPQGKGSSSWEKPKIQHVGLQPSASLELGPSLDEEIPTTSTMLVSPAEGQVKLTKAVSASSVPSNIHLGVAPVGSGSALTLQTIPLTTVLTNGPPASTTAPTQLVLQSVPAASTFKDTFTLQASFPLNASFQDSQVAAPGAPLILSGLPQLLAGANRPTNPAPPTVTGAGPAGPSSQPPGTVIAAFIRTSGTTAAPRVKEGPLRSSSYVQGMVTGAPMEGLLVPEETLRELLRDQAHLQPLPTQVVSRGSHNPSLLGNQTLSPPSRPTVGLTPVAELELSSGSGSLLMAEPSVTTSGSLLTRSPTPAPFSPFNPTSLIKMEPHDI
# Sequence of ELF1 (P32519 whole entry): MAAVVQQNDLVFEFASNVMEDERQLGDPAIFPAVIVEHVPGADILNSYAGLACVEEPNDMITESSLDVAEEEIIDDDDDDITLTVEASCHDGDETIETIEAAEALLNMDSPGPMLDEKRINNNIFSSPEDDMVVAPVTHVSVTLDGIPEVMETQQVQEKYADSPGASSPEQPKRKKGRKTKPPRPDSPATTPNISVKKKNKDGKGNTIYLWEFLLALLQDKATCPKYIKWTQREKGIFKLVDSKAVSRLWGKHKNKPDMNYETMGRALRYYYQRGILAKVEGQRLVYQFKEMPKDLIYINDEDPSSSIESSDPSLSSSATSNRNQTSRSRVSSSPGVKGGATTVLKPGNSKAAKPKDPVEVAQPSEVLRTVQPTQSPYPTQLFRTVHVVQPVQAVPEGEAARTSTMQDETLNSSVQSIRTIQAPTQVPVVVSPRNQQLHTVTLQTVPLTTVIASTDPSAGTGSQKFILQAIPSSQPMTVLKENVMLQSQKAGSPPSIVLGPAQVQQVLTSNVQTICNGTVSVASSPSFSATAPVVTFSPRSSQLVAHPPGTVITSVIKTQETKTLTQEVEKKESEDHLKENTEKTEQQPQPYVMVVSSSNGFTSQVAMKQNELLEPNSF
sequence,measurement,setting,value
GCGAAT,binding signal,[1],"1.07 fold enrichment (6-mer frequency, TF over GST control)"
same,binding signal,[2],"1.05 fold enrichment (6-mer frequency, TF over GST control)"
same,binding signal,[3],"1.08 fold enrichment (6-mer frequency, TF over GST control)"
same,binding signal,[4],"1.11 fold enrichment (6-mer frequency, TF over GST control)"
same,binding signal,[5],"1.17 fold enrichment (6-mer frequency, TF over GST control)"
same,binding signal,[6],"1 fold enrichment (6-mer frequency, TF over GST control)"
same,binding signal,[7],"1.27 fold enrichment (6-mer frequency, TF over GST control)"
same,binding signal,[8],"1.02 fold enrichment (6-mer frequency, TF over GST control)"
same,binding signal,[9],"1.17 fold enrichment (6-mer frequency, TF over GST control)"
same,binding signal,[10],"1.12 fold enrichment (6-mer frequency, TF over GST control)"
same,binding signal,[11],"1.08 fold enrichment (6-mer frequency, TF over GST control)"
same,binding signal,[12],"1.04 fold enrichment (6-mer frequency, TF over GST control)"
same,binding signal,[13],"1.05 fold enrichment (6-mer frequency, TF over GST control)"
same,binding signal,[14],"1.06 fold enrichment (6-mer frequency, TF over GST control)"
same,binding signal,[15],"1.08 fold enrichment (6-mer frequency, TF over GST control)"
same,binding signal,[16],"1.04 fold enrichment (6-mer frequency, TF over GST control)"
same,binding signal,[17],"1.04 fold enrichment (6-mer frequency, TF over GST control)"
same,binding signal,[18],"1.07 fold enrichment (6-mer frequency, TF over GST control)"
